# A number with no mark means an inactive call. Inconclusive results are not listed. Entries that show only a call come without a potency. Calls of active or inactive are those of the source. The call rests on the fitted dose curve.
# Assays:
# [1] = molecular target: Acetylcholinesterase (Homo sapiens) (UniProt P22303); assay: Acetylcholinesterase (AChE) small molecule antagonists: colormetric cell-based qHTS assay (AID 1347395); further: nearly all actives have a fitted effect of over 30% in size
# Outline: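 SH-SY5Y cells; cpd 30 min 37 C; + DTNB/acetylthiocholine, 90 min 37 C; colorimetric thiocholine read; qHTS.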
# [2] = molecular target: Acetylcholinesterase (Homo sapiens) (UniProt P22303); assay: Acetylcholinesterase (AChE) small molecule antagonists: enzyme-based qHTS assay (AID 1347397); settings: Potency: AChE enzyme activity inhibition; outcome: AChE enzyme activity inhibition; further: nearly all actives have a fitted effect of over 55% in size
# Outline: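 In this quantitative HTS, compounds from the Tox21 10K collection were preincubated 30 min at ambient temperature with recombinant human AChE dispensed at 50 mU/mL. Hydrolysis of acetylthiocholine was then followed for 10 min by DTNB colour development.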
# [3] = molecular target: Acetylcholinesterase (Homo sapiens) (UniProt P22303); assay: Acetylcholinesterase (AChE) small molecule antagonists: fluorescence cell-based qHTS assay (AID 1347398); settings: Potency: AChE activity; outcome: AChE activity; further: nearly all actives have a fitted effect of over 50% in size; further: potency means the concentration at half of the fitted maximal effect
# Outline: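 Cells (SH-SY5Y) attached overnight, were dosed with compound or DMSO vehicle for 30 min at 37 C, and then incubated 40 min at room temperature with acetylthiocholine and Thiolite Green; green fluorescence indexed AChE activity.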
# [4] = molecular target: Acetylcholinesterase (Homo sapiens) (UniProt P22303); assay: Acetylcholinesterase (AChE) small molecule antagonists: enzyme-based qHTS assay with human liver microsomes (AID 1347399); settings: Potency: qHTS inhibition; outcome: qHTS inhibition; further: nearly all actives have a fitted effect of over 60% in size
# Outline: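 Recombinant human AChE (50 mU/mL in the enzyme mix) and human liver microsomes (0.25 mg/mL final) were preincubated with compound and NADPH (0.25 mg/mL final) for 30 min at 37 C. Acetylthiocholine/DTNB was then added; thiocholine was read colorimetrically after 10 min at room temperature.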
# Chain of Acetylcholinesterase (Homo sapiens) (P22303 whole entry, looked up): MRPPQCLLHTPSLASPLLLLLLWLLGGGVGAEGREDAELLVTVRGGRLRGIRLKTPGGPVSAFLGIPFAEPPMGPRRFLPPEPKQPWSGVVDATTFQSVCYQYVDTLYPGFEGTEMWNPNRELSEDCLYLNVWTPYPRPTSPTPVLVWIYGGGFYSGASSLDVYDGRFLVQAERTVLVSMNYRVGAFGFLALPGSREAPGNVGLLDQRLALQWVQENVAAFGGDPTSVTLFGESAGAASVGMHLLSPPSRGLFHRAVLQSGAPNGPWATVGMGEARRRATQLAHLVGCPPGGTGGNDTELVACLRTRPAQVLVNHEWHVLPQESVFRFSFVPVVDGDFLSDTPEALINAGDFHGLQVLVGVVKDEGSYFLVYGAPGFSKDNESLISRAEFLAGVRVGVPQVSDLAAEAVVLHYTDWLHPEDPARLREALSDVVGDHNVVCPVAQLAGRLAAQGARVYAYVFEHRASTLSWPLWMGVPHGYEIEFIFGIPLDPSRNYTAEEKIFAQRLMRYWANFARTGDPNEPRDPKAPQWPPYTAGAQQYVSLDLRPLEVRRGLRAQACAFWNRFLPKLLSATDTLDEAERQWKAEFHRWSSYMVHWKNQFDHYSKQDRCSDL
Structure (SMILES),Potency [1],Potency [2],Potency [3],Potency [4],"activity, negative = inhibition [1]","activity change, negative = inhibition [2]","activity change, negative = inhibition [3]","activity change, negative = inhibition [4]"
COC(=O)Nc1nc2ccc(Sc3ccccc3)cc2[nH]1,inactive,inactive,inactive,inactive,–,–,–,–
CCCCC(CC)C(=O)OCCOCCOCCOCCOC(=O)C(CC)CCCC (stereo not given),inactive,inactive,inactive,inactive,–,–,–,–
CC12CCC(CC1=O)C2(C)C (stereo not given),inactive,inactive,inactive,inactive,–,–,–,–
CC(=O)C(C)C,inactive,inactive,inactive,inactive,–,–,–,–
CC/C(=C\C(=N/O)C(N)=O)C(C)[N+](=O)[O-] (stereo not given),inactive,inactive,inactive,inactive,–,–,–,–
CCC(C)(C)c1cc(O)c(C(C)(C)CC)cc1O,inactive,inactive,inactive,inactive,–,–,–,–
CC(C)(C)CC(C)(C)c1ccccc1O,inactive,inactive,inactive,inactive,–,–,–,–
CC1CCC(CO)CC1 (stereo not given),inactive,inactive,inactive,inactive,–,–,–,–
CC(O)CO (stereo not given),inactive,inactive,inactive,inactive,–,–,–,–
Cc1ccc(S(=O)(=O)NC(=O)NN2CCCCCC2)cc1,inactive,inactive,inactive,inactive,–,–,–,–
CC(C)(C)C(=O)c1ccccc1,inactive,inactive,inactive,inactive,–,–,–,–
CCc1ccc(Br)cc1,inactive,inactive,inactive,inactive,–,–,–,–
O=C(CCCCCCCCC#CI)Oc1ccccc1,inactive,inactive,inactive,inactive,–,–,–,–
N#C[C@@H]1CC(F)(F)CN1C(=O)CNC1CC2CCC(C1)N2c1ncccn1 (stereo not given in full),inactive,inactive,inactive,inactive,–,–,–,–
O=C(OCc1ccccc1)c1ccc(O)cc1,inactive,inactive,inactive,inactive,–,–,–,–
CC(C)(CO)[N+](=O)[O-],inactive,inactive,inactive,inactive,–,–,–,–
C=CCOC(=O)CCC1CCCCC1,inactive,inactive,inactive,inactive,–,–,–,–
NNC(=O)c1ccncc1,inactive,inactive,inactive,inactive,–,–,–,–
CCCCCCCC(=O)OC,inactive,inactive,inactive,inactive,–,–,–,–
CC(C)(C)NCC(O)c1cc(O)cc(O)c1 (stereo not given),inactive,inactive,inactive,inactive,–,–,–,–
CCc1ncc(C)[nH]1,inactive,inactive,inactive,inactive,–,–,–,–
OCCOc1ccc(OCCO)cc1,inactive,inactive,inactive,inactive,–,–,–,–
OC/C=C/c1ccccc1,inactive,inactive,inactive,inactive,–,–,–,–
CN1CCN(C2=Nc3cc(F)ccc3Cc3ccccc32)CC1,inactive,inactive,inactive,inactive,–,–,–,–
c1ccc2sc(SN3CCOCC3)nc2c1,inactive,inactive,inactive,inactive,–,–,–,–
CC(NN)c1ccccc1 (stereo not given),–,–,–,–,1.5% [at 23.6 µM],0.277% [at 23.6 µM],0.294% [at 23.8 µM],1.27% [at 23.6 µM]
CCOc1ccc([N+](=O)[O-])cc1,inactive,inactive,inactive,inactive,–,–,–,–
OCCCCCO,inactive,inactive,inactive,inactive,–,–,–,–
NC(N)=NC(N)=NCCc1ccccc1,inactive,inactive,inactive,inactive,–,–,–,–
[O-][n+]1ccccc1SSc1cccc[n+]1[O-],–,–,12 µM (active),–,-9.35% [at 23.6 µM],-9.5% [at 23.6 µM],–,-15.2% [at 23.6 µM]
